Results published in PubChem BioAssay (Tox21).
Inconclusive results are not listed. Activity calls are given as the source filed them. Calls follow the shape of the dose curve; as a rule, active = well fitted curve in the direction sought with a large enough effect in the repeat runs; inconclusive = weak or mixed curves; inactive = no such curve, though single readings can be large; an effect the other way counts as inactive or inconclusive.

Columns and labels:
[1] = qHTS RealTime-Glo MT Cell Viability Assay in HepG2 cells - 24 hour (AID 1224867); also: nearly all actives have a fitted effect of over 50% in size
Procedure, shortened: (§1)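 HepG2 cells (600/well) were dispensed with RealTime-Glo reagents, incubated 5 h at 37 °C, then treated with compounds in DMSO for up to 40 h. Nonlytic NanoLuc luminescence reflecting viable cells was read at each stated time point.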

[2] = qHTS RealTime-Glo MT Cell Viability Assay in HEK293 cells - 32 hour (AID 1224868); also: top concentration of the series differs between compounds; nearly all actives have a fitted effect of over 50% in size
Procedure, shortened: (§2)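 HEK293 cells seeded with NanoLuc/prosubstrate reagent, rested 5 h at 37 C, then dosed and kept at 37 C up to 40 h. Nonlytic real-time luminescence from viable cells read at 0, 8, 16, 24, 32 and 40 h.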

[3] = A CellTox Green Cytotoxicity Assay to monitor cytotoxicity in HEK293 cells - 0 hour (AID 1224869); also: nearly all actives have a fitted effect of over 50% in size
Procedure, shortened: (§3)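 Nonlytic real-time cytotoxicity: HEK293 + CellTox Green reagent plated, 5 h preincubation, pintool compound addition (23 nL in DMSO), 37 C for 40 h, fluorescence measured at successive time points.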

[4] = qHTS RealTime-Glo MT Cell Viability Assay in HepG2 cells - 40 hour (AID 1224870); also: nearly all actives have a fitted effect of over 50% in size
Procedure, shortened: (§4)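 HepG2 cells (600/well) mixed with RealTime-Glo MT reagent, settled 5 h at 37 C/5% CO2 before compound addition. Nonlytic NanoLuc luminescence from viable-cell prosubstrate reduction read repeatedly during 40 h treatment at 37 C.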

[5] = A CellTox Green Cytotoxicity Assay to monitor cytotoxicity in HEK293 cells - 40 hour (AID 1224871); also: nearly all actives have a fitted effect of over 45% in size; also: potency is read from the fitted curve at half-maximal effect
Procedure, shortened: as §3

[6] = qHTS RealTime-Glo MT Cell Viability Assay in HEK293 cells - 16 hour (AID 1224872)
Procedure, shortened: as §2

[7] = qHTS RealTime-Glo MT Cell Viability Assay in HepG2 cells - 8 hour (AID 1224873); also: nearly all actives have a fitted effect of over 55% in size
Procedure, shortened: as §4

[8] = qHTS RealTime-Glo MT Cell Viability Assay in HEK293 cells - 40 hour (AID 1224874); conditions: RealTime-Glo luminescence; max response: stronger effect = lower value; also: nearly all actives have a fitted effect of over 50% in size
Procedure, shortened: (§5)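 Cells were seeded together with NanoLuc luciferase and a prosubstrate that viable cells reduce to a luciferase substrate. After a 5 h incubation at 37 C/5% CO2, compounds were added and luminescence was measured repeatedly during 40 h of treatment.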

[9] = A CellTox Green Cytotoxicity Assay to monitor cytotoxicity in HepG2 cells - 16 hour (AID 1224876); also: nearly all actives have a fitted effect of over 45% in size
Procedure, shortened: (§6)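 Read-out is fluorescence of a cyanine dye excluded from live cells that stains DNA of dead HepG2 cells, with signal proportional to cytotoxicity. Plates were read at 0, 8, 16, 24, 32 and 40 h after compound addition.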

[10] = A CellTox Green Cytotoxicity Assay to monitor cytotoxicity in HepG2 cells - 24 hour (AID 1224878); also: nearly all actives have a fitted effect of over 45% in size
Procedure, shortened: as §6

[11] = A CellTox Green Cytotoxicity Assay to monitor cytotoxicity in HepG2 cells - 40 hour (AID 1224879); also: nearly all actives have a fitted effect of over 40% in size
Procedure, shortened: as §6

[12] = qHTS RealTime-Glo MT Cell Viability Assay in HEK293 cells - 0 hour (AID 1224880); also: top concentration of the series differs between compounds; nearly all actives have a fitted effect of over 45% in size
Procedure, shortened: as §5

[13] = A CellTox Green Cytotoxicity Assay to monitor cytotoxicity in HEK293 cells - 32 hour (AID 1224881); also: nearly all actives have a fitted effect of over 40% in size; also: potency is read from the fitted curve at half-maximal effect
Procedure, shortened: as §3

[14] = A CellTox Green Cytotoxicity Assay to monitor cytotoxicity in HepG2 cells - 0 hour (AID 1224882); also: nearly all actives have a fitted effect of over 35% in size
Procedure, shortened: as §6

[15] = A CellTox Green Cytotoxicity Assay to monitor cytotoxicity in HepG2 cells - 32 hour (AID 1224883); also: nearly all actives have a fitted effect of over 50% in size
Procedure, shortened: as §6

[16] = A CellTox Green Cytotoxicity Assay to monitor cytotoxicity in HEK293 cells - 8 hour (AID 1224884); also: nearly all actives have a fitted effect of over 35% in size
Procedure, shortened: as §3

[17] = qHTS RealTime-Glo MT Cell Viability Assay in HepG2 cells - 16 hour (AID 1224885); also: nearly all actives have a fitted effect of over 50% in size
Procedure, shortened: as §1

[18] = qHTS RealTime-Glo MT Cell Viability Assay in HEK293 cells - 24 hour (AID 1224886)
Procedure, shortened: as §2

[19] = A CellTox Green Cytotoxicity Assay to monitor cytotoxicity in HEK293 cells - 24 hour (AID 1224875)
Procedure, shortened: as §3

[20] = qHTS RealTime-Glo MT Cell Viability Assay in HepG2 cells - 32 hour (AID 1224877); also: nearly all actives have a fitted effect of over 55% in size
Procedure, shortened: as §1
% is scaled to controls: 0 for no effect and ±100 for the full control effect.

O=C(O)CSCC(=O)NC1CCSC1=O (stereo unspecified)
inactive: outcome [1] | Potency [2] | Potency [3] | outcome [4] | Potency [5] | Potency [6] | outcome [7] | max response [8] -1.55% | Potency [9] | Potency [10] | Potency [11] | Potency [12] | Potency [13] | Potency [14] | Potency [15] | Potency [16] | outcome [17] | Potency [18]

CCC[C@@H]1C[C@@H](C(=O)N[C@@H]([C@H]2O[C@H](SC)[C@H](O)[C@@H](O)[C@H]2O)[C@@H](C)O)N(C)C1
inactive: outcome [1] | Potency [2] | Potency [3] | outcome [4] | Potency [5] | Potency [6] | outcome [7] | max response [8] 0.684% | Potency [19] | Potency [9] | outcome [20] | Potency [10] | Potency [11] | Potency [12] | Potency [13] | Potency [14] | Potency [15] | Potency [16] | outcome [17] | Potency [18]

CC(=O)CC(=O)OC(C)(C)C
inactive: outcome [1] | Potency [2] | Potency [3] | outcome [4] | Potency [5] | Potency [6] | outcome [7] | max response [8] 1.26% | Potency [9] | outcome [20] | Potency [10] | Potency [11] | Potency [12] | Potency [13] | Potency [14] | Potency [15] | outcome [17] | Potency [18]

OC[C@H]1O[C@@H](O[C@@H]2[C@@H](CO)O[C@](O)(CO)[C@H]2O)[C@H](O)[C@@H](O)[C@H]1O
inactive: outcome [1] | Potency [2] | Potency [3] | outcome [4] | Potency [5] | Potency [6] | outcome [7] | max response [8] 1.5% | Potency [19] | Potency [9] | outcome [20] | Potency [10] | Potency [11] | Potency [12] | Potency [13] | Potency [15] | Potency [16] | outcome [17] | Potency [18]

COC(=O)c1ccccc1C(=O)O
inactive: outcome [1] | Potency [2] | Potency [3] | outcome [4] | Potency [5] | Potency [6] | outcome [7] | max response [8] -0.818% | Potency [19] | Potency [9] | Potency [10] | Potency [11] | Potency [12] | Potency [13] | Potency [14] | Potency [15] | Potency [16] | outcome [17] | Potency [18]

CCNC(=O)NCc1cccc(Cl)c1
inactive: outcome [1] | Potency [2] | Potency [3] | outcome [4] | Potency [5] | Potency [6] | outcome [7] | max response [8] 0.19% | Potency [9] | outcome [20] | Potency [10] | Potency [11] | Potency [12] | Potency [13] | Potency [14] | Potency [15] | Potency [16] | outcome [17] | Potency [18]

CCCSSCCC
inactive: outcome [1] | Potency [2] | Potency [3] | outcome [4] | Potency [5] | Potency [6] | outcome [7] | max response [8] 2.19% | Potency [19] | Potency [9] | outcome [20] | Potency [10] | Potency [11] | Potency [12] | Potency [13] | Potency [14] | Potency [15] | Potency [16] | outcome [17] | Potency [18]

c1ccc2c(CC3=NCCN3)cccc2c1
inactive: outcome [1] | Potency [2] | Potency [3] | outcome [4] | Potency [5] | Potency [6] | outcome [7] | max response [8] -13.3% | Potency [19] | Potency [9] | outcome [20] | Potency [10] | Potency [11] | Potency [12] | Potency [13] | Potency [14] | Potency [15] | Potency [16] | outcome [17] | Potency [18]

CCCCCCCCCCCCCCCCCCOCCO
inactive: activity change, negative = cytotoxicity [1] -2.19% [at 15.8 µM] | activity change, negative = cytotoxic [2] -2.29% [at 15.8 µM] | cytotoxicity [3] 1.2% [at 15.8 µM] | activity change, negative = cytotoxic [4] -6.69% [at 15.8 µM] | cytotoxicity increase [5] 8.77% [at 15.8 µM] | activity change, negative = cytotoxicity [6] -4.86% [at 15.8 µM] | viability change, negative = cytotoxic [7] -3.15% [at 15.8 µM] | max response [8] -1.04% | activity change [19] 5.76% [at 15.8 µM, stronger effect = higher value] | cytotoxicity increase [9] 0.179% [at 15.8 µM] | activity change, negative = cytotoxic [20] -5.24% [at 15.8 µM] | cytotoxicity [10] 0.951% [at 15.8 µM] | cytotoxicity increase [11] 2.96% [at 15.8 µM] | activity change, negative = cytotoxicity [12] 18.7% [at 15.8 µM] | cytotoxicity increase [13] 8.15% [at 15.8 µM] | cytotoxicity [14] -0.0743% [at 15.8 µM] | cytotoxicity increase [15] 1.19% [at 15.8 µM] | cytotoxicity increase [16] -0.0989% [at 15.8 µM] | activity change, negative = cytotoxic [17] 1.39% [at 15.8 µM] | activity change, negative = cytotoxicity [18] -7.08% [at 15.8 µM]

O=C1OCCO1
inactive: outcome [1] | Potency [2] | Potency [3] | outcome [4] | Potency [6] | outcome [7] | max response [8] 1.36% | Potency [19] | Potency [9] | Potency [10] | Potency [11] | Potency [12] | Potency [14] | Potency [15] | Potency [16] | outcome [17] | Potency [18]
active: Potency [5] 291 nM | Potency [13] 366 nM

C=C(C)[C@@H]1CC=C(C)CC1
inactive: outcome [1] | Potency [2] | Potency [3] | outcome [4] | Potency [5] | Potency [6] | outcome [7] | max response [8] 1.3% | Potency [19] | Potency [9] | Potency [10] | Potency [11] | Potency [12] | Potency [13] | Potency [14] | Potency [15] | Potency [16] | outcome [17] | Potency [18]
